Legend:
Settings in all cases: Compound concentration 20.0 uM
[1] = target: Tyrosine-protein kinase ABL1 (Homo sapiens) (UniProt P00519)
[2] = target: Bromodomain-containing protein 4 (Homo sapiens) (UniProt O60885)
[3] = target: Cyclin-dependent kinase 2 (Homo sapiens) (UniProt P24941)
[4] = target: Casein kinase I isoform delta (Homo sapiens) (UniProt P48730)
[5] = target: Glycogen synthase kinase-3 beta (Homo sapiens) (UniProt P49841)
[6] = target: Mitogen-activated protein kinase 1 (Homo sapiens) (UniProt P28482)
Mitogen-activated protein kinase 1 (Homo sapiens), sequence (P28482 whole entry): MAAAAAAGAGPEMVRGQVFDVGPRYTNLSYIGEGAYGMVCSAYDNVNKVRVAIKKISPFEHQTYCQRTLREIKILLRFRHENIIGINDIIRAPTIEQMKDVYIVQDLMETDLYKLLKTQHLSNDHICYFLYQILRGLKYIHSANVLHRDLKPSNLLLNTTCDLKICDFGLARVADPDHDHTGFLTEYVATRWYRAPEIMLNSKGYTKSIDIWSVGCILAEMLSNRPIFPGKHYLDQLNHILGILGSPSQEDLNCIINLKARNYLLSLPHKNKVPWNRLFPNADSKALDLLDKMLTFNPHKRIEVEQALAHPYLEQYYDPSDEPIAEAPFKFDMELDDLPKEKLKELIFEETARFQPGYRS

[7] = target: T1, Aurora kinase A (Homo sapiens) (UniProt O14965)
T1 sequence (whole entry): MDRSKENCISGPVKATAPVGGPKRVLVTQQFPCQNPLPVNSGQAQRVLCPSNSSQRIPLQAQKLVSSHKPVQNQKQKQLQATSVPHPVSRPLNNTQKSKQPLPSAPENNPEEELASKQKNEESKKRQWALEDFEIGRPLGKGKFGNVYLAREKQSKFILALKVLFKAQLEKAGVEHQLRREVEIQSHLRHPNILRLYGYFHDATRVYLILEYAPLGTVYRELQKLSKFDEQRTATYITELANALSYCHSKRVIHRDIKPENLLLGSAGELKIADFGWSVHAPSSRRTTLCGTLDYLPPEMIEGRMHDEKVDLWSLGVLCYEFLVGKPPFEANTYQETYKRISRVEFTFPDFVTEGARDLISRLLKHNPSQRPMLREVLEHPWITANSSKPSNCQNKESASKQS

[8] = target: T2, Transcription intermediary factor 1-alpha (Homo sapiens) (UniProt O15164)
T2 sequence (whole entry): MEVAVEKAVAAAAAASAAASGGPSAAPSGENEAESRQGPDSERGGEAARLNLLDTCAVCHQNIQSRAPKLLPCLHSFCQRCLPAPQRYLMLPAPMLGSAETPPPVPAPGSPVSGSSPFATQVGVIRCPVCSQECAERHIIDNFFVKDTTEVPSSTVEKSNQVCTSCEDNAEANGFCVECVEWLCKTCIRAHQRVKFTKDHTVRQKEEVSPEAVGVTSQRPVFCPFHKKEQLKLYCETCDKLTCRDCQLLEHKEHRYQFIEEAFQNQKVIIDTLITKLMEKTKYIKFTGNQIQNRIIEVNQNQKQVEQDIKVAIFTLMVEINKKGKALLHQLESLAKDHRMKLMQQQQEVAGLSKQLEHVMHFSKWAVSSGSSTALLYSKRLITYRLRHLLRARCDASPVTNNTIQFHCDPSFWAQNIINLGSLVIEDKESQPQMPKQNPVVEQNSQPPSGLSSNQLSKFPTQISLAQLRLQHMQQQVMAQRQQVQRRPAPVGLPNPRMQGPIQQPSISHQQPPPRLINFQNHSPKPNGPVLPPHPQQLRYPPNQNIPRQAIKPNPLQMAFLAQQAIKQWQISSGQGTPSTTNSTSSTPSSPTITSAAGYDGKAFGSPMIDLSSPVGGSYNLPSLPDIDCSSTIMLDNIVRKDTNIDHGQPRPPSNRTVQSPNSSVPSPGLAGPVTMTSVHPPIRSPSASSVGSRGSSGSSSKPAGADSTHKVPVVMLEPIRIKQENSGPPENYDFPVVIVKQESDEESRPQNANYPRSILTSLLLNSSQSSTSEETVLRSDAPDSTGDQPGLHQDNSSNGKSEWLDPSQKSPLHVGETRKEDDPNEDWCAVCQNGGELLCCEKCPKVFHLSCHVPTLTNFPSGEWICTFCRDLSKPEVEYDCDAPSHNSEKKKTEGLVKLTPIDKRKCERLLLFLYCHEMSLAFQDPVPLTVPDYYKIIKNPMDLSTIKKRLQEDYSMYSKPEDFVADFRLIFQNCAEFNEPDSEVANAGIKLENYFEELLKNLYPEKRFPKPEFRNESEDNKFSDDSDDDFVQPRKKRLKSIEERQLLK

Tyrosine-protein kinase ABL1 (Homo sapiens), sequence (P00519 whole entry): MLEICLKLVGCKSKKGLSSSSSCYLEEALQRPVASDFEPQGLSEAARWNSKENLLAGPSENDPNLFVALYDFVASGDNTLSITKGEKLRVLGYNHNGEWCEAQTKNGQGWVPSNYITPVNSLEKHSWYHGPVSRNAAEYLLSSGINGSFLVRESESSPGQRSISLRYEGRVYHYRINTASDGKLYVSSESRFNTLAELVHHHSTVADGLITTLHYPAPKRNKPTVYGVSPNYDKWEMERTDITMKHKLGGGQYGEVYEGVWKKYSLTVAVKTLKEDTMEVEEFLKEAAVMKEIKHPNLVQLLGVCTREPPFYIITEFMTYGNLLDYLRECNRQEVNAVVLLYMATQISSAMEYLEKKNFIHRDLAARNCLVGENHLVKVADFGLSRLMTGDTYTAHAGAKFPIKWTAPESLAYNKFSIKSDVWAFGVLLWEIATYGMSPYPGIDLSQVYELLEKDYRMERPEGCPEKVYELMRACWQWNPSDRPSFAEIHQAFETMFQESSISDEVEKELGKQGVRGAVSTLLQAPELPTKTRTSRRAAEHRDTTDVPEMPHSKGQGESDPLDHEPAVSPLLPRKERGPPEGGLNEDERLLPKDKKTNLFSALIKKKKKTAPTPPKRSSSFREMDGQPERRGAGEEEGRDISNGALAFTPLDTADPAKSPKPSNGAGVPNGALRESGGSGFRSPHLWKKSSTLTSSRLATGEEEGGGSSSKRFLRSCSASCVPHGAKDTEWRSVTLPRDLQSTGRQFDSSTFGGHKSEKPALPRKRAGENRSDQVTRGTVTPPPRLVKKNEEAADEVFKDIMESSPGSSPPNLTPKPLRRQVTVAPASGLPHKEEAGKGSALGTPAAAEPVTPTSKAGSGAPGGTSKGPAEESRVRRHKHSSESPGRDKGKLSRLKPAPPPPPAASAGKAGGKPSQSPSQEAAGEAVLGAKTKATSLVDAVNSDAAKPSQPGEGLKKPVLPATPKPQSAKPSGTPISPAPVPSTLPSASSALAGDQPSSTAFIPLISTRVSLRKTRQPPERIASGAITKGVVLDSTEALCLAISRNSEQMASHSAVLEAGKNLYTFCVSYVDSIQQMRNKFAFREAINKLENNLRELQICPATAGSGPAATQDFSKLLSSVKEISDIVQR
Glycogen synthase kinase-3 beta (Homo sapiens), sequence (P49841 whole entry, looked up): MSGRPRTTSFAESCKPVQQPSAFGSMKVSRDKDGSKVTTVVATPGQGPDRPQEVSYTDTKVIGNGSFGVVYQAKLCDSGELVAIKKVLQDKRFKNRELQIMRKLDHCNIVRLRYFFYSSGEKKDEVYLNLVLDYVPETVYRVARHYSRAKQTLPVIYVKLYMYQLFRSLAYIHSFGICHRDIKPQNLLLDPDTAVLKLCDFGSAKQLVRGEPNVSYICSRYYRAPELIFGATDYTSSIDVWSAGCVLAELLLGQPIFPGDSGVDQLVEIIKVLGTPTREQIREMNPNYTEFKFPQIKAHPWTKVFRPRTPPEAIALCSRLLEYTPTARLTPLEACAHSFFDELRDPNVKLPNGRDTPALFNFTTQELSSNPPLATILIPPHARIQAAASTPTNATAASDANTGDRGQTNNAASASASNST
Casein kinase I isoform delta (Homo sapiens), sequence (P48730 whole entry, looked up, canonical isoform): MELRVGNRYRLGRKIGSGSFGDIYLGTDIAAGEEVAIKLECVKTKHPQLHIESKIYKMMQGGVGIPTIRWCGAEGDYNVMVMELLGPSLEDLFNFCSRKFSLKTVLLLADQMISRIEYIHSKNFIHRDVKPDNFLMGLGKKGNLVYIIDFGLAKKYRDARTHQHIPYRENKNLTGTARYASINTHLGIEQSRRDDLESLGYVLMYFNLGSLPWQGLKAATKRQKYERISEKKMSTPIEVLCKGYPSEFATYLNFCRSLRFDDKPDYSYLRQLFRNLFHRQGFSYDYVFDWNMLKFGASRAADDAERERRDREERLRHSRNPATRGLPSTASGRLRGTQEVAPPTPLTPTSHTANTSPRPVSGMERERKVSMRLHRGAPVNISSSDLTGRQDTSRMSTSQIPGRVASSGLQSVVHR

SMILES	ΔTm [1]	ΔTm [2]	ΔTm [3]	ΔTm [4]	ΔTm [5]	ΔTm [6]	ΔTm [7]	ΔTm [8]
CC(C)c1c(-c2ccccc2)[nH]c2c(C#N)cnn2c1=O	0.72 °C	-2.81 °C	0.4 °C	-0.22 °C	-0.15 °C	0.17 °C	-1.64 °C	-0.06 °C
CCCC[C@]1(CC)CS(=O)(=O)c2cc(CNC(CC(=O)O)CC(=O)O)c(OC)cc2[C@@H](c2ccccc2)N1	0.44 °C	0.52 °C	-0.44 °C	-0.45 °C	-0.88 °C	0.14 °C	-1.84 °C	0.38 °C
O=C(NCC1CCOCC1)c1n[nH]cc1NC(=O)c1c(F)cccc1F	0.15 °C	-2 °C	3.53 °C	1.77 °C	14.4 °C	0.1 °C	1.73 °C	-0.72 °C
CC(C)(OCc1cc(-c2cccc(OC3CC3)c2)n(-c2ccccc2Cl)n1)C(=O)O	0.39 °C	-3.91 °C	-0.19 °C	0.08 °C	0.42 °C	0.09 °C	-2.34 °C	-0.77 °C
O=C(c1cc(O)c(O)c([N+](=O)[O-])c1)c1ccccc1F	0.42 °C	-1.18 °C	0.1 °C	0.37 °C	0.05 °C	0.25 °C	-1.23 °C	0.61 °C
O=C(Nc1c[nH]nc1C(=O)NC1CCNCC1)c1cc(F)cc(F)c1	0.13 °C	-1.86 °C	1.26 °C	1.02 °C	13.9 °C	-0.13 °C	-0.72 °C	-0.9 °C
Cc1cnc(-c2ccccc2C(C)C)nc1NCc1ccc(-n2ccnn2)cc1	0.32 °C	-1.87 °C	-0.07 °C	-7.36 °C	0.1 °C	0.55 °C	-2.6 °C	-0.58 °C
CCCOc1cccc(Oc2cc3c(cc2NS(=O)(=O)c2cccc(C(=O)NCCOCCOCCOCC(=O)N[C@H](C(=O)N4C[C@H](O)C[C@H]4C(=O)NCc4ccc(-c5scnc5C)cc4)C(C)(C)C)c2)n(C)c(=O)n3C)c1	0.11 °C	-8.44 °C	-3.98 °C	0.83 °C	-4.03 °C	0 °C	-2.91 °C	-3.82 °C
Cc1cc(C)cc(Oc2ccc(CNC(=O)[C@H](C)N)cc2C)c1	1.83 °C	-1.81 °C	0.25 °C	0.15 °C	-1.22 °C	-0.21 °C	-0.6 °C	-1.58 °C
CS(=O)(=O)c1ncn2c(NCc3c(F)ccc4c3CCO4)ncc(-c3ccc(C4CC4)nc3)c12	0.63 °C	-3.29 °C	0.06 °C	-0.23 °C	-0.29 °C	0.08 °C	-2.48 °C	-0.37 °C
Nc1ncnc2c1nc(NCc1ccc(-c3ccccc3)cc1)n2[C@@H]1O[C@H](CO)[C@@H](O)[C@H]1O	1.36 °C	-3.1 °C	0.21 °C	-0.22 °C	-0.69 °C	0.28 °C	-1.41 °C	-0.53 °C
CC(C)NCC(O)COC(Cn1c2ccccc2c2ccccc21)Cn1c2ccccc2c2ccccc21 (stereo not given)	0.25 °C	0 °C	-0.87 °C	-0.3 °C	-5.02 °C	-15 °C	-0.78 °C	-3.49 °C
CCCNC(=O)[C@H]1O[C@@H]1C(=O)N[C@H](C(=O)N1CCC[C@H]1C(=O)O)[C@@H](C)CC	0.43 °C	-1.16 °C	-0.18 °C	-0.02 °C	0.22 °C	-0.39 °C	-1.17 °C	-0.81 °C
Cc1ccc2[nH]c(-n3nc(C)c(Cc4ccccc4)c3O)nc2c1	0.97 °C	-3.32 °C	0.2 °C	0.73 °C	0.42 °C	0.56 °C	-1.88 °C	-0.69 °C
NC(=O)c1ccc(Oc2ccc(C(N)=O)cc2)cc1	0.24 °C	-0.98 °C	-0.07 °C	0.22 °C	0.02 °C	0.14 °C	-1.15 °C	-0.86 °C
Cc1ccnc(NS(=O)(=O)c2ccc(NC(=O)Nc3ccc(S(=O)(=O)Nc4nccc(C)n4)cc3)cc2)n1	0.29 °C	-0.01 °C	0.44 °C	-0.62 °C	-1.11 °C	0.44 °C	-1.78 °C	2.1 °C
O=C(c1cc(Cc2n[nH]c(=O)c3ccccc23)ccc1F)N1CCN(C(=O)C2CC2)CC1	0.22 °C	15.7 °C	0.66 °C	-0.42 °C	-4.34 °C	0.4 °C	-2.14 °C	-1.81 °C
CC(=O)N[C@@H](CC(=O)O)C(=O)N[C@@H](CCC(=O)O)C(=O)N[C@H](C(=O)N[C@H](C=O)CC(=O)O)C(C)C	-0.28 °C	-1.5 °C	-0.58 °C	-0.17 °C	-0.28 °C	-0.74 °C	-1.77 °C	-1.09 °C
O=C(c1cccc(-c2ccc(-c3cn(C(=O)N4CCCCC4c4ccccc4)nn3)cc2)c1)N1CCCCC1 (stereo not given)	1.85 °C	11.3 °C	0.3 °C	0.93 °C	-2.22 °C	1.43 °C	4.6 °C	-0.32 °C
Nc1ccccc1NC(=O)c1ccc(CNc2nccc(-c3cccnc3)n2)cc1	1.28 °C	-1.59 °C	0.7 °C	2.88 °C	0.76 °C	0.18 °C	5.93 °C	-0.03 °C

From ChEMBL document CHEMBL5724796, “Tm Shift (DSF) assay results for EUbOPEN Chemogenomics Library” (2024)
